The list is not random: actives were taken first. Their share in the collection is about 18%.
TDP1 cell CPT: growth inhibition of DT40 Tdp1-/-;hTDP1 cells with camptothecin (screen for TDP1 inhibitors); hit rate 12% among 420,000; chicken DT40 Tdp1-/-;hTDP1 cells + 20 nM CPT, ATP luminescence, 48 h; Potency, µM (titrated, usually from 46.2 µM), usual class: inhibitors; further: nearly all actives have a fitted effect of over 55% in size
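Chicken DT40 Tdp1-/- cells stably complemented with human TDP1 were seeded at 400 cells/well in medium containing 20 nM camptothecin, exposed to pin-transferred compounds, and grown at 37 °C for at least 48 hr. Viability was read as ATP luminescence.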
RORg inh: blocks mouse ROR gamma transcriptional activity; P51450; Drosophila S2 Gal4-RORgamma UAS-luciferase reporter, 20 h; Potency, µM (top dose mostly 53.6 µM), usual class: inhibitors; hit rate 5.4% among 310,000; AID 2551; further: nearly all actives have a fitted effect of over 60% in size
Target sequence (P51450 whole entry, looked up, the tested form may be a part): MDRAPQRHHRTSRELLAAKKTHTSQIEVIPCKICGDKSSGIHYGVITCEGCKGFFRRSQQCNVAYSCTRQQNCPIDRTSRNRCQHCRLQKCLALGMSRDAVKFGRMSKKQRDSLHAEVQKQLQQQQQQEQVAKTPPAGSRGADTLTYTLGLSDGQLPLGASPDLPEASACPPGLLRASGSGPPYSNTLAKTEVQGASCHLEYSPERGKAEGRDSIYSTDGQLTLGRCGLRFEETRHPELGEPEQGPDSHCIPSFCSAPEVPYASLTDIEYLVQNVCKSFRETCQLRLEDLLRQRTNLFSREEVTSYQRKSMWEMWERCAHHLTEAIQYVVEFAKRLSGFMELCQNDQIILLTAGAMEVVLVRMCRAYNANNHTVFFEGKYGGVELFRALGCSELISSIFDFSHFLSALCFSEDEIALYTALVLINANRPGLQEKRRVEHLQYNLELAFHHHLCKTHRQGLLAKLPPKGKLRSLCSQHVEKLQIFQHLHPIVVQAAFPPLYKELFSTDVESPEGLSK
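Drosophila Schneider cells stably carrying a metallothionein-driven Gal4 DBD–ROR gamma fusion and a UAS-Photinus luciferase reporter were exposed to compound for 1 hr, then induced with copper sulfate (700 uM final) for 20 hr at ambient temperature before luminescence reading.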
DT40 TDP1 no CPT: qHTS for Inhibitors of human tyrosyl-DNA phosphodiesterase 1 (TDP1): qHTS in cells in absence of CPT; hit rate 15% among 420,000; Potency, µM (titrated, usually from 46.2 µM), actives largely listed as inhibitors; DT40 Tdp1-/- hTDP1 cells, no CPT, ATP luminescence, 48 h; further: nearly all actives have a fitted effect of over 55% in size
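Readout: luminescence from CellTiter-Glo after 30 min in the dark at RT. Cells: DT40 Tdp1-/- with stable hTDP1, 400/well. Exposure: compounds alone, ≥48 hr, 37 °C.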
Gal4-VP16 FLuc: counter-screen for ROR gamma inhibitors: Gal4-VP16 reporter; AID 2546; Potency, µM (titrated, usually from 53.6 µM), actives largely listed as inhibitors; hit rate 3.5% among 310,000; Drosophila S2 Gal4-VP16 UAS-luciferase, luminescence, 20 h;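 further: Gal4-VP16 expression switched on by copper sulfate through the metallothionein promoter; nearly all actives have a fitted effect of over 50% in size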
IL1B secr inh: inflammasome signaling inhibition, IL-1 beta readout. hit rate 4.7% among 360,000. activity change, % at 57.5 µM. THP-1 LPS/ATP IL-1B secretion, AlphaLISA, 16 h; stronger effect = lower value; in the data active means activity change below about -50%; inconclusive means mostly about -30% to -49%
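Secreted IL-1B measured by AlphaLISA bead assay after 16 h compound exposure of THP-1 cells; compounds (final up to 57.5 uM) added 1 h before LPS (250 ng/mL) and ATP (1.25 mM) stimulation; lower signal means less secretion.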
LDHA inh: LDHA (human) enzyme inhibition; activity change, % (values are at about 110 or 230 µM); P00338; hit rate 0.15% among 480,000; purified LDHA, NADH/diaphorase-resazurin fluorescence; stronger effect = lower value; AID 1347041; in the data active means activity change below about -30%; inconclusive means mostly about -25% to -30%
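LDH5 2 nM; NADH 0.06 mM, pyruvate 0.2 mM; 200 mM Tris pH 7.4, EDTA, Tween-20; 5 min RT. Detection: diaphorase 0.133 mg/mL + resazurin 37 µM, fluorescence ex540/em590 at 0 and 20 min; normalized to enzyme-free and DMSO wells.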
Hits are given with their value; - = inactive; ? = inconclusive; . = no result shown; ! = repeats disagree; [ ] = dose if it differs, or a comment. Unless noted, the call rests on the fitted dose curve; in most records, active means well fitted curve in the direction sought with a large enough effect; inconclusive means small, poorly fitted or top-dose-only effect, or another doubt; inactive means no such curve, though single readings can be large; an effect the other way counts as inactive or inconclusive.

SMILES	TDP1 cell CPT	RORg inh	DT40 TDP1 no CPT	Gal4-VP16 FLuc	IL1B secr inh	LDHA inh
COc1ccc(-c2nn3c(=O)cc(CN4CCN(C(=O)COc5ccc(F)cc5)CC4)nc3s2)cc1	-	.	?	.	.	-
CC1CC(Cl)CCC1C(=O)OC(C)(C)C (stereo unspecified)	-	-	-	-	.	.
Cc1nc2ccccc2c(=O)n1-c1cccc(O)c1	-	-	-	-	-	-
Cc1cccc(NP(=O)(Oc2ccccc2F)Oc2ccccc2F)c1	?	?	?	-	-99	-
C(=C/c1ccccc1)/CN1CCN(CCOC(c2ccccc2)c2ccccc2)CC1	6.68µM	?	11.9µM	?	.	.
Cn1nc(-c2ccc(C(=O)Nc3ccc(OC(F)(F)F)cc3)cc2)c2ccccc2c1=O	9.2µM	.	16.4µM	.	.	-
Cc1ccc(/C=C2\C(=O)NC(=S)N(c3ccc(F)cc3)C2=O)s1	2.9µM	-	5.8µM	-	-108	-
CC(O)CCl (stereo unspecified)	.	-	.	-	.	.
Cc1ccccc1C(O)(c1ccccc1C)C1CN2CCC1CC2 (stereo unspecified)	.	.	.	.	.	-
CCN(CC)C(=O)c1ccc(NC(=O)COc2ccc(-c3nn(C)c(=O)c4ccccc34)cc2)cc1	16.4µM	-	?	-	-	-
[N-]=[N+]=CC(=O)OCC(N)C(=O)O (stereo unspecified)	.	-	.	-	.	.
CCCC1(CCC)C(=O)NC(=NCc2ccccc2)NC1=O	10µM	-	13µM	-	-	-
CN(C)c1ccc(C=Cc2ccnc3c(O)cccc23)cc1	?	.	13µM	.	-	-
CC1(C)C(C(Cl)Cl)C2(Cl)C(Cl)C(Cl)C1(Cl)C2(Cl)Cl (stereo unspecified)	?	-	-	-	.	.
C=CCn1c(O)c(N=Nc2c(C)n(C)n(-c3ccccc3)c2=O)c(=O)[nH]c1=S	16µM	-	9.2µM	-	-	-
Fc1ccc(F)c(C(Cl)(Cl)Cl)c1	.	.	.	.	.	-
Nc1c(C(=O)Nc2ccc(Cl)c(C(F)(F)F)c2)sc2nc3c(cc12)N1CCC3CC1	13µM	.	13µM	.	.	-
Oc1cc(Cl)ccc1Cl	.	-	.	-	.	.
O=C(Nc1cccc(F)c1)N1CC2(CCN(C(=O)Oc3ccccc3)CC2)C1	-	-	?	-	.	.
c1cc2c(cc1NC1=NCCO1)CCCC2	18.4µM	.	?	.	-	-
C=CC[C@]1(O)CCC2C3CCC4=CCCCC4C3CCC21C (stereo partly specified)	.	-	.	-	.	.
CC/C=C\C/C=C\C/C=C\C/C=C\C/C=C\CCCC(=O)NCCO	.	-	.	-	.	.
N#Cc1c(N)[n+]([O-])c2ccccc2[n+]1[O-]	.	.	.	.	.	-
CC1(C)[C@@H](O)C[C@H]2[C@](C)(O)[C@@H]3CC[C@H]4[C@@H](O)[C@@]3(C[C@@H](O)[C@@]21O)C[C@@]4(C)O	-	.	-	.	.	.
O=C1NCN(c2ccccc2)C12CCN(C(c1ccccc1OC(F)(F)F)c1nnnn1-c1ccc3c(c1)OCCO3)CC2 (stereo unspecified)	?	.	?	.	?	-
SMILES	TDP1 cell CPT	RORg inh	DT40 TDP1 no CPT	Gal4-VP16 FLuc	IL1B secr inh	LDHA inh
CC(C)c1c(CN(C)[C@@H](C)Cc2ccccc2)n(C)n(-c2ccccc2)c1=O	.	-	.	-	.	.
CN(C)CCc1nc2ccccc2c(=O)n1-c1ccccc1	.	-	.	-	.	.
CNCCCN1c2ccccc2CCc2ccccc21	?	-	26µM	-	-58	-
COc1ccccc1OC(C)C(=O)N1CCC(Cc2ccccc2)CC1 (stereo unspecified)	16µM	-	?	-	-72	-
CN(C(=O)COC(=O)c1cn(C)c2ccccc12)C1CCCCC1	-	.	-	.	-50	-
O=C1c2ccccc2-n2nnc(-c3ccccc3)c2C2c3cc(Br)ccc3CCN12 (stereo unspecified)	-	.	?	.	-	-
CCCCN1C(=O)NC(=O)C2(Cc3cc(C)ccc3N(C)C2)C1=O (stereo unspecified)	?	-	13µM	-	-	-
COC(=O)C1=C(c2ccc(F)cc2OCc2ccccc2)C[C@@H]2CC[C@H]1N2C(=O)NCCOc1ccccc1	?	.	16µM	.	?	-
CCCCn1c(N)c(N(CC(C)C)C(=O)c2cc(Br)c(Br)s2)c(=O)[nH]c1=O	?	.	23µM	.	-	-
CCC(CC)NC1CC1	.	.	.	.	.	-
Cc1nn2c(=O)cc(N3CCNCC3)nc2s1	.	.	.	.	.	-
COc1ccc(CN2C(=O)NC(=O)/C(=C\c3ccco3)C2=O)cc1	?	-	?	-	-	-
CC(=O)OC1C(=O)OCC23CCC4(C)OC4C2OC2CC(OC(=O)C=CC=CC(=O)OCCC1C)C3(C)C21CO1 (stereo unspecified)	0.15µM	.	0.021µM	.	-101	-
CC(C)OC(=O)c1c(N)n(CC2CCCO2)c2nc3ccccc3nc12 (stereo unspecified)	?	-	?	-	-	-
O=c1[nH]/c(=C\c2ccc(N(CCCl)CCCl)cc2)c(=O)[nH]/c1=C\c1ccc(N(CCCl)CCCl)cc1	3.16µM	.	?	.	.	-
Cc1ccc(NP(=O)(Oc2ccccc2F)Oc2ccccc2F)cc1C	?	?	?	-	-84	-
C=CCN1CCc2cccc3c2[C@H]1Cc1ccc(O)c(O)c1-3	16.4µM	?	18.4µM	?	-	-
Cc1ccc(C2=CCN(Cc3oc(CO)cc(=O)c3O)CC2)cc1	.	.	.	.	.	-
CC(=O)c1cn(Cc2ccccc2F)c2ccccc12	8.2µM	-	4.6µM	7.1µM	-	-
CC1(C)Cc2c(c(N3CCOCC3)nc3sc4c(NCc5ccccc5)nnnc4c23)CS1	16.4µM	-	23.1µM	-	-	-
O=[N+]([O-])c1cccc(NP(=O)(Oc2ccccc2)Oc2ccccc2)c1	?	-	?	-	-	-
CC(C)Oc1ccc(CCN)cc1Cl	5.17µM	-	5.8µM	-	-	-
Cc1cccc(CN2CCCC(C(=O)c3ccc4c(c3)OCO4)C2)n1 (stereo unspecified)	-	3.16µM	-	12.6µM	-	-

Bioassay records deposited in PubChem BioAssay by National Center for Advancing Translational Sciences (NCATS).
